This is an account of results in PubChem BioAssay (NCI).

The nature of assay [1]: NCI Yeast Anticancer Drug Screen. Data for the rad50 strain (AID 155).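 Note: 0% = growth of vehicle-only cultures of the same strain.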 To be noted: S. cerevisiae rad50 strain growth inhibition; at 50.0 µM; active compounds read high. In a few lines: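 Genetically altered yeast (DNA repair pathway); compound treatment; growth inhibition vs vehicle ctrl.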
A short description of assay [2]: NCI Yeast Anticancer Drug Screen. Data for the mec2-1 strain (AID 157). To be noted: S. cerevisiae mec2-1 strain, at 50.0 µM, active compounds read high. In a few lines: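 Cells of the genetically defined mec2-1 yeast strain are incubated with test compound. Inhibition of growth is calculated against vehicle-treated controls.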
A short description of assay [3]: NCI Yeast Anticancer Drug Screen. Data for the sgs1 mgt1 strain (AID 161).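 Note: 0% = growth of cultures given vehicle only.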 To be noted: S. cerevisiae sgs1 mgt1 strain, at 50.0 µM, active compounds read high. In a few lines: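 Inhibition of yeast growth, normalised to vehicle-treated controls, is reported for a strain bearing genetic alterations in DNA damage repair.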
Assay [4] in a line: NCI Yeast Anticancer Drug Screen. Data for the cln2 rad14 strain (AID 165).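 Note: 0% = growth equal to vehicle treated cultures.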 As to conditions: S. cerevisiae cln2 rad14 strain, at 50.0 µM, active compounds read high. In a few lines:
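The screen exposed genetically defined yeast (cln2 rad14) to test compounds and scored growth inhibition relative to vehicle-treated controls.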

Assay [5] in a line: NCI Yeast Anticancer Drug Screen. Data for the bub3 strain (AID 167). As to conditions: S. cerevisiae bub3 mutant strain, at 50.0 µM, active compounds read high. In a few lines:
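Yeast carrying a defined mutation is treated with each compound, and growth is compared with that of vehicle-exposed cells to give inhibition.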

The nature of assay [6]: NCI Yeast Anticancer Drug Screen. Data for the mlh1 rad18 strain (AID 175). To be noted: S. cerevisiae mlh1 rad18 strain growth inhibition; at 50.0 µM; active compounds read high. In a few lines:
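Compound-treated yeast growth, normalised to vehicle controls. Strain bears defined DNA repair mutations.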

About 79,000 compounds went through this panel and 15% of them were active in at least one assay; those are over-represented in the sample as a whole. Values without a mark were called inactive. Activity calls are given as the source filed them. Cut-off read from the data, not from the text of the source: active = growth inhibition above about 70%; inactive = the rest.

For `CCOP(=O)(OCC)C1OCC(O)C(C2OC(P(=O)(OCC)OCC)OCC2O)O1` (stereo unspecified), the growth inhibition in assay [1] was 7.95%; in assay [2], 4.4%; in assay [3] it was 2.45%; in assay [4] it was 0.85%; in assay [5], -1.55%; in assay [6], 7.25%.
With `c1ccc2nc3ccccc3cc2c1`, the growth inhibition in assay [1] is 2.7%; in assay [2], 19.6%; in assay [3] it was 27.1%; in assay [4], 27.8%; in assay [5], 3.1%; in assay [6], 5.95%.
Regarding `c1ccc2c3c([nH]c2c1)CCCCCC3`, the growth inhibition is 19.2% in assay [1]; 14.6% in assay [2]; 15.1% in assay [3]; 13.2% in assay [4]; 21.8% in assay [5]; 15.9% in assay [6].
For `N#Cc1nc(CCCCCN2C(=O)c3ccccc3C2=O)oc1N`, the growth inhibition is -8.9% in assay [1]; 9.2% in assay [2]; -23.1% in assay [3]; -4.1% in assay [4]; -28.6% in assay [5]; -68.8% in assay [6].
For the compound `Cc1nnnn1-c1ccc([N+](=O)[O-])cc1`, the growth inhibition is 8.45% in assay [1]; 8.35% in assay [2]; -1.5% in assay [3]; -17.6% in assay [4]; 0.75% in assay [5]; 7.4% in assay [6].
Turning to `COC(=O)c1ccc(C(=O)OC)cc1`, the growth inhibition was -12.2% in assay [1]; -26.1% in assay [2]; 15.9% in assay [3]; 12.2% in assay [4]; 8.95% in assay [5]; 11.3% in assay [6].
For `CC1(C)CC(=O)C(C)(CCc2ccccc2)C(=O)C1`, the growth inhibition was -2.8% in assay [1]; 8.9% in assay [2]; 13.7% in assay [3]; -44.6% in assay [4]; -11.4% in assay [5]; -6.65% in assay [6].
Take `COC(=O)c1ccc(N(C)CC/C(CNc2nc(N)[nH]c(=O)c2[N+](=O)[O-])=N\NC(N)=O)cc1`: the growth inhibition in assay [1] was 9.35%; in assay [2], 10.6%; in assay [3] it was -2.4%; in assay [4], 6.25%; in assay [5], -7.55%; in assay [6], -4.15%.
For `CNC(=O)Nc1ccccc1`, the growth inhibition in assay [1] was 27.4%; in assay [2] it was -0.55%; in assay [3], -12.1%; in assay [4], 16.9%; in assay [5] it was -21.9%; in assay [6] it was 7.6%.
As for `Cc1cc(Cc2ccc3c(c2)OCO3)ccc1OCC(=O)O`, the growth inhibition in assay [1] is 15.1%; in assay [2] it was 18.3%; in assay [3] it was 15.6%; in assay [4] it was 13.4%; in assay [5], 20.8%; in assay [6] it was 23.8%.
`C=CCc1ccc(OC(=O)Nc2ccc(S(=O)(=O)CC)cc2)c(OC)c1`: the growth inhibition in assay [1] was 1.65%; in assay [2], -12.8%; in assay [3], -26.4%; in assay [4] it was -19.9%; in assay [5] it was -14.2%; in assay [6] it was -10.3%.
Turning to `Cc1nc2ccc(S(=O)(=O)Nc3ccccc3Cl)cc2c(=O)n1NC(=O)CNc1ccccc1Cl`, the growth inhibition in assay [1] was 26.4%; in assay [2], 0.2%; in assay [3], 13.4%; in assay [4], 6.95%; in assay [5], 21.8%; in assay [6], 21.3%.
Regarding `CN(/N=C/c1cccs1)c1ccc([N+](=O)[O-])cc1[N+](=O)[O-]`, the growth inhibition is -24.7% in assay [1]; -25.5% in assay [2]; 7.05% in assay [3]; -9.35% in assay [4]; -12.8% in assay [5]; -10.8% in assay [6].
For `CCN(CC)CCc1c2c(nc3ccccc13)C(=O)c1cccnc1C2=O`, the growth inhibition in assay [1] was 84.3% (active); in assay [2] it was 66.3%; in assay [3], 84% (active); in assay [4], 74.4% (active); in assay [5], 79.2% (active); in assay [6], -21.5%.
For the compound `CC(=O)OCCOCN1C(=O)CC(=O)NC1=O`, the growth inhibition in assay [1] is -10.2%; in assay [2], -10.6%; in assay [3] it was -4.5%; in assay [4] it was -5.45%; in assay [5], -22.3%; in assay [6], -30.2%.
As to `CC(=O)Nc1ccc2c(c1)C(=O)c1ccc(S(C)(=O)=O)cc1-2`, the growth inhibition in assay [1] is 14.8%; in assay [2], -1.15%; in assay [3] it was -0.95%; in assay [4] it was 3.5%; in assay [5], -0.85%; in assay [6], -3.35%.
As for `O=C(O)/C=C(/Br)c1ccccc1`, the growth inhibition in assay [1] was -28.9%; in assay [2] it was 7.9%; in assay [3] it was -13.8%; in assay [4], -1.55%; in assay [5], 1.4%; in assay [6] it was -24.4%.
Take `CCOc1ccc(C2Oc3c(cccc3OC)C=C2[N+](=O)[O-])cc1OCC` (stereo unspecified): the growth inhibition in assay [1] is 38.8%; in assay [2], 38.9%; in assay [3], 32.5%; in assay [4], 11.4%; in assay [5], 42.2%; in assay [6], 5.7%.
As for `CC(=O)OCC1OC(n2c(=S)n(-c3ccc([N+](=O)[O-])cc3)c(=O)c3ccccc32)C(OC(C)=O)C(OC(C)=O)C1OC(C)=O` (stereo unspecified), the growth inhibition in assay [1] is -6.3%; in assay [2], 19.1%; in assay [3] it was -9.55%; in assay [4], 19%; in assay [5], 11.8%; in assay [6] it was 9.1%.
`COc1ccc(C(=O)/C=C/c2cccc3ccccc23)cc1`: the growth inhibition in assay [1] is 15.4%; in assay [2] it was 25.7%; in assay [3], 30.9%; in assay [4], -3.85%; in assay [5], 33%; in assay [6] it was 16.6%.
For the compound `Cc1cc2ccccc2nc1-c1ccncc1`, the growth inhibition in assay [1] is 3.45%; in assay [2], -3.15%; in assay [3] it was -7.35%; in assay [4], -44.6%; in assay [5], -6.75%; in assay [6], 1.2%.
